Screen size: about 310,000 compounds; about 14,000 (4.5%) showed an effect of 50% or more. The effect is printed as a negative number. This excerpt belongs to a sample that is enriched for strong results.
These compounds were tested against human ether-à-go-go-related gene (hERG) potassium channel (human, UniProt Q12809) (assay: primary screen, population patch clamp on CHO cells stably expressing hERG; higher = less effect of the substance).
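Note: peak tail current of the secondary pulse compared with the same well before compound.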

Chain of human ether-à-go-go-related gene (hERG) potassium channel (Q12809 whole entry, looked up): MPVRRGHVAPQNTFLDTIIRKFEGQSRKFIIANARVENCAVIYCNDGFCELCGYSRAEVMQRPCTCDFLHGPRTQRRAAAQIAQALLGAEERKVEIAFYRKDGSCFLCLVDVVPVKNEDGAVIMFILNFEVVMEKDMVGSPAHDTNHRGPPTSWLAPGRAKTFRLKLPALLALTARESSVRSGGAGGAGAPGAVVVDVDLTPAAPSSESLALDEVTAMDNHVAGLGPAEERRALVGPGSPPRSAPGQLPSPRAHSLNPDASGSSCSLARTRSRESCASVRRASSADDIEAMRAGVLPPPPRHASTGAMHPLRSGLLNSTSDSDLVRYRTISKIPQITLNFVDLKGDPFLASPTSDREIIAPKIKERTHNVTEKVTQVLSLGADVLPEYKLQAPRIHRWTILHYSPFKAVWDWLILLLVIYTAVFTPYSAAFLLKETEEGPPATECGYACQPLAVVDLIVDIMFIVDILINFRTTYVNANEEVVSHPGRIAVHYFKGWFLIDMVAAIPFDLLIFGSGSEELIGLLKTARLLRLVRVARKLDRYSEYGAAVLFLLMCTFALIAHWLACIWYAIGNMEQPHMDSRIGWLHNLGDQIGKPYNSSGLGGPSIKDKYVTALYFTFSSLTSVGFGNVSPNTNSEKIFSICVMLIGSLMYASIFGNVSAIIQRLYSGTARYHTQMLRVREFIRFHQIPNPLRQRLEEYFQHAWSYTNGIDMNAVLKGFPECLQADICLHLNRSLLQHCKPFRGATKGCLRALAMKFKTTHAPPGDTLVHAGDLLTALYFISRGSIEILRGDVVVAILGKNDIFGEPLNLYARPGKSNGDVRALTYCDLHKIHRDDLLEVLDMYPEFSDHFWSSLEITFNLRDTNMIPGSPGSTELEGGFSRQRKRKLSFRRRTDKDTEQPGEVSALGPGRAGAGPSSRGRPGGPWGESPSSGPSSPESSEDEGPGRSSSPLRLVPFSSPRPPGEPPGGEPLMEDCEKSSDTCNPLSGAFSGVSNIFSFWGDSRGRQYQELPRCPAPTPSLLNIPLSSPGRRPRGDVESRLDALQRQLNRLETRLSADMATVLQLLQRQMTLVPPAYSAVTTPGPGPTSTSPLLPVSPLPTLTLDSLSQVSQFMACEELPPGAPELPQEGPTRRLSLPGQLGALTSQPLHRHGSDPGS

Compared with `Cc1ccc(-c2nn3c(C)nnc3s2)cc1NCc1c(F)cccc1Cl`, `Cc1ccccc1NC(=O)c1cccc(Cn2cc(Br)c([N+](=O)[O-])n2)c1` is lower in “hERG current change (%, negative = inhibition) at 10uM” value: 2.39% for the first, -3.63% for the second.

Going from `Fc1ccc(N2CN(Cc3cccnc3)CNC2=S)cc1` to `COc1ccccc1S(=O)(=O)Cc1ccc(C(=O)NCCCN2CCN(c3ccc(F)cc3)CC2)o1`, the “hERG current change (%, negative = inhibition) at 10uM” value falls from 10.7% to -79.2%.

Going from `Cc1ccc(C(O)Cn2nc(C)cc2C)cc1` (centres unmarked) to `Cc1ccc(-c2nc(C#N)c(NCCCn3ccnc3)o2)cc1`, the “hERG current change (%, negative = inhibition) at 10uM” value falls from 13.7% to -21.9%.

First: CCCCCc1c(O)nc(SCCN(CC)CC)[nH]c1=O.Cl
Second: CCCCCN(C(=O)COC(=O)COc1c(C)cc(C)cc1C)c1c(N)n(CCCC)c(=O)[nH]c1=O
The “hERG current change (%, negative = inhibition) at 10uM” value of the first is higher: 9.87% for the first, -14.4% for the second.

Going from `COc1ccc(N(C(=O)c2cccnc2)S(=O)(=O)c2ccc3c4c(cccc24)C(=O)N3C)cc1` to `COc1ccc(S(=O)(=O)Cc2ccc(C(=O)NCc3ccccc3OC)o2)cc1`, the “hERG current change (%, negative = inhibition) at 10uM” value falls from 17.7% to -41.6%.

First: C=CCn1c(=O)c2ccccc2n2c(SCc3nc4ccccc4s3)nnc12
Second: Cc1cc(CC(C)C)n(-c2nc3ccccc3c(=O)n2OCc2ccccc2)n1
The “hERG current change (%, negative = inhibition) at 10uM” value of the first is lower: -34.4% for the first, -7.08% for the second.

First: CCOc1ccc(NC(=O)Cn2nc(C(N)=O)c3ccccc3c2=O)cc1S(=O)(=O)N1CCCC1
Second: CCOC(=O)Nc1ccc2c(c1)Sc1ccccc1N2C(=O)CCN1CCOCC1
The “hERG current change (%, negative = inhibition) at 10uM” value of the first is higher: 0.537% for the first, -17.6% for the second.

Going from `COc1ccc(NC(=O)c2cccc(Cn3cc(Br)c([N+](=O)[O-])n3)c2)c(C)c1` to `COc1ccc(OC)c(NC(=O)c2cccc(Cn3cc(Br)c([N+](=O)[O-])n3)c2)c1`, the “hERG current change (%, negative = inhibition) at 10uM” value rises from -72% to -13.9%.

First: COc1ccc(CCNc2ncnc3c2nnn3Cc2ccccc2)cc1
Second: N#Cc1nc(-c2ccc(OCc3ccccc3)cc2)oc1NCCCn1ccnc1
The “hERG current change (%, negative = inhibition) at 10uM” value of the first is higher: 13% for the first, -1.96% for the second.

Compared with `COc1ccc(C(=O)C2CCCN(Cc3ccc4nonc4c3)C2)c(C)c1` (centres unmarked), `COc1ccc(C(=O)C2CCCN(Cc3ccc4nonc4c3)C2)c(OC)c1` (centres unmarked) is lower in “hERG current change (%, negative = inhibition) at 10uM” value: -20.3% for the first, -66.7% for the second.

Compared with `COc1ccc(C(=O)C2CCCN(Cc3ccc4nonc4c3)C2)cc1OC` (centres unmarked), `COc1ccc(C(=O)C2CCCN(Cc3ccc4nonc4c3)C2)cc1F` (centres unmarked) is higher in “hERG current change (%, negative = inhibition) at 10uM” value: -67.4% for the first, -41.1% for the second.

First: COc1ccccc1CCNC(=O)CNC(=O)Cc1cccc2ccccc12
Second: CNC(=O)CCc1[nH]c2ccccc2c1Sc1ccccc1
The “hERG current change (%, negative = inhibition) at 10uM” value of the first is lower: -1.6% for the first, 4.85% for the second.

Going from `CC(C(=O)Nc1ncn[nH]1)N1C(=O)c2ccccc2C1=O` (centres unmarked) to `CC(C)[C@@H](C(=O)NCC1CCC(C(=O)O)CC1)n1nnc2ccccc2c1=O` (some centres unmarked), the “hERG current change (%, negative = inhibition) at 10uM” value rises from 17.4% to 19.1%.

First: CCCCn1c(=O)c(C(=O)Nc2ccccc2S(N)(=O)=O)c(O)c2ccccc21
Second: COc1ccccc1S(=O)(=O)Cc1ccc(C(=O)NCCN2CCCC2)o1
The “hERG current change (%, negative = inhibition) at 10uM” value of the first is lower: -12.3% for the first, -8.12% for the second.

Going from `COc1ccc(S(=O)(=O)Cc2ccc(C(=O)NCCCN3CCc4ccccc4C3)o2)cc1` to `COc1ccc(N2CCN(CCCNC(=O)c3ccc(CS(=O)(=O)c4ccc(Cl)cc4)o3)CC2)cc1`, the “hERG current change (%, negative = inhibition) at 10uM” value falls from -51.2% to -77.1%.

Going from `COc1ccc(S(N)(=O)=O)cc1C(=O)NCC(C)(C)N1CCOCC1` to `COc1ccc(S(N)(=O)=O)cc1C(=O)NCCCN1CCN(c2ccc(C)cc2)CC1`, the “hERG current change (%, negative = inhibition) at 10uM” value falls from 8.36% to -50.7%.

Going from `COc1ccc(S(=O)(=O)Cc2ccc(C(=O)NC3CC3)o2)cc1` to `COCCNC(=O)c1ccc(CS(=O)(=O)c2ccc(OC)cc2)o1`, the “hERG current change (%, negative = inhibition) at 10uM” value rises from -2.21% to -0.154%.

Compared with `COc1ccc(S(N)(=O)=O)cc1C(=O)NCCCN1CCN(c2cccc(Cl)c2)CC1.CS(=O)(=O)O`, `COc1ccc(N2CCN(CCCNC(=O)c3ccc(CS(=O)(=O)c4ccc(OC)cc4)o3)CC2)cc1` is lower in “hERG current change (%, negative = inhibition) at 10uM” value: -23.9% for the first, -68.9% for the second.

First: Cc1ccc(S(=O)(=O)Cc2ccc(C(=O)NCCCN3CCN(C)CC3)o2)cc1
Second: O=C(NCCCN1CCCC1)c1ccc(CS(=O)(=O)c2ccc(Cl)cc2)o1
The “hERG current change (%, negative = inhibition) at 10uM” value of the first is higher: 15.6% for the first, -6.15% for the second.

Going from `O=C(NCCN1CCOCC1)c1ccc(CS(=O)(=O)c2ccc(Cl)cc2)o1` to `COc1ccccc1S(=O)(=O)Cc1ccc(C(=O)NCCN2CCCCCC2)o1`, the “hERG current change (%, negative = inhibition) at 10uM” value rises from -4.24% to 2.78%.

Going from `O=C(Nc1cccc(F)c1)N1CC=C(c2ccc(Cl)cc2)CC1` to `O=C(CSc1ccc(-c2ccc(F)cc2)nn1)N1CCOCC1`, the “hERG current change (%, negative = inhibition) at 10uM” value falls from -13.8% to -17.4%.

Going from `Cc1ccc(CN2CCN(/N=C/c3ccc(Cl)c([N+](=O)[O-])c3)CC2)cc1` to `COc1cc(/C=N/N2CCN(c3ccccc3)CC2)cc(OC)c1OC(C)=O`, the “hERG current change (%, negative = inhibition) at 10uM” value falls from -4.43% to -39.4%.

First: CCCOC1CCCN(C(=O)c2ccc3oc(C(C)C)nc3c2)C1 (centres unmarked)
Second: COc1ccc(NC2CCCN(C(=O)c3ccc(C(C)=O)s3)C2)cc1 (centres unmarked)
The “hERG current change (%, negative = inhibition) at 10uM” value of the first is lower: 3.64% for the first, 16.1% for the second.

Compared with `Cc1ccccc1OCc1nc(-c2ccc(NC(=O)c3ccco3)cc2)no1`, `N#Cc1nc(-c2ccc(OCc3ccccc3Cl)cc2)oc1NCCCn1ccnc1` is lower in “hERG current change (%, negative = inhibition) at 10uM” value: 5.41% for the first, -13% for the second.

Compared with `COc1ccc(N=Cc2c(O)n(Cc3ccccc3)c(=S)[nH]c2=O)c(OC)c1`, `COc1ccc(NC(=O)N(Cc2ccc(C)cc2)Cc2cccnc2)c(OC)c1` is lower in “hERG current change (%, negative = inhibition) at 10uM” value: -1.29% for the first, -10.6% for the second.

First: O=C(Nc1ccccc1Cl)O/N=C(/c1ccccc1)c1ccccn1
Second: NC(=S)Nc1cc2ccccc2c2ccccc12
The “hERG current change (%, negative = inhibition) at 10uM” value of the first is lower: 6.47% for the first, 6.65% for the second.

Going from `Cc1cc(C)cc(OCC(=O)N2N=C(c3cccnc3)CC2(O)C(F)(F)F)c1` (centres unmarked) to `COCCN(C(=O)COC(=O)c1cnc(C)cn1)c1c(N)n(Cc2ccccc2)c(=O)[nH]c1=O`, the “hERG current change (%, negative = inhibition) at 10uM” value rises from -15.3% to -4.85%.

First: Cc1cccc(N2C(=O)C(O)=C(C(=O)c3cccs3)C2c2ccc(F)cc2)n1 (centres unmarked)
Second: Cc1cc(Nc2ccc(O)cc2)n2c(nc3ccccc32)c1C#N
The “hERG current change (%, negative = inhibition) at 10uM” value of the first is lower: 14.9% for the first, 16.6% for the second.

First: O=C(NNS(=O)(=O)c1ccccc1)C1CCCCC1
Second: O=C(O)C1CCN(S(=O)(=O)c2ccc(Oc3ccccc3)cc2)CC1
The “hERG current change (%, negative = inhibition) at 10uM” value of the first is lower: 6.38% for the first, 17.8% for the second.

Compared with `N#Cc1nc(COc2ccccc2)oc1NCCCn1ccnc1`, `N#Cc1nc(Cc2ccccc2)oc1NCCCn1ccnc1` is higher in “hERG current change (%, negative = inhibition) at 10uM” value: -50% for the first, -31.5% for the second.

Going from `Cc1ccc(OCc2nc(C#N)c(NCCCn3ccnc3)o2)cc1` to `N#Cc1nc(COc2ccc(Br)cc2)oc1NCCCn1ccnc1`, the “hERG current change (%, negative = inhibition) at 10uM” value falls from -56% to -63.2%.

Compared with `N#Cc1nc(-c2ccccc2)oc1NCCCn1ccnc1`, `N#Cc1nc(Cc2cccc3ccccc23)oc1NCCCn1ccnc1` is lower in “hERG current change (%, negative = inhibition) at 10uM” value: -27.5% for the first, -71% for the second.

Compared with `N#Cc1nc(COc2ccccc2)oc1NCCN1CCOCC1`, `N#Cc1nc(COc2ccc(F)cc2)oc1NCCN1CCOCC1` is lower in “hERG current change (%, negative = inhibition) at 10uM” value: -11.3% for the first, -12.9% for the second.

Going from `COc1ccccc1OCc1nc(C#N)c(NCCCn2ccnc2)o1` to `COc1ccc(OCc2nc(C#N)c(NCCCn3ccnc3)o2)cc1`, the “hERG current change (%, negative = inhibition) at 10uM” value falls from 6.7% to -43.4%.

Compared with `N#Cc1nc(COc2ccc(Br)cc2)oc1NCCN1CCOCC1`, `COc1ccc(-c2nc(C#N)c(NCCCN3CCOCC3)o2)cc1` is higher in “hERG current change (%, negative = inhibition) at 10uM” value: -56.6% for the first, -13% for the second.

First: Cc1csc(C(C#N)C(=O)c2ccncc2)n1 (centres unmarked)
Second: N#C/C(C(N)=O)=C1/CCc2ccccc2N1
The “hERG current change (%, negative = inhibition) at 10uM” value of the first is higher: 19.2% for the first, -9.51% for the second.

First: CCN(CC)c1ccc(N=Cc2c(O)[nH]c(=O)[nH]c2=O)cc1
Second: CCc1ccc[n+](-c2[nH]c(=O)sc2/C=N/N=C(\N)[O-])c1
The “hERG current change (%, negative = inhibition) at 10uM” value of the first is higher: -1.25% for the first, -10% for the second.

Going from `COC(=O)C1=CNC=C(C(=O)OC)C1c1ccc(Cl)cc1` to `COc1ccc(C(C(=O)NCCC(C)C)N(CCO)C(=O)c2snc(C(N)=O)c2N)cc1` (centres unmarked), the “hERG current change (%, negative = inhibition) at 10uM” value rises from -8.91% to -1.26%.

Going from `N#Cc1nc(-c2ccc(F)cc2)oc1NCCN1CCOCC1` to `N#Cc1nc(-c2ccco2)oc1NCCN1CCOCC1`, the “hERG current change (%, negative = inhibition) at 10uM” value rises from -0.823% to 7.46%.

Compared with `Cc1ccc(-c2nc(C#N)c(NCCN3CCCCC3)o2)cc1`, `N#Cc1nc(-c2cccc3ccccc23)oc1NCCN1CCCCC1` is higher in “hERG current change (%, negative = inhibition) at 10uM” value: -55.8% for the first, -36.2% for the second.

Going from `N#Cc1nc(Cc2cccc3ccccc23)oc1NCCCN1CCOCC1` to `N#Cc1nc(Cc2cccc3ccccc23)oc1NCCN1CCOCC1`, the “hERG current change (%, negative = inhibition) at 10uM” value rises from -26.3% to -20.3%.

Going from `N#Cc1nc(Cc2cccc3ccccc23)oc1NCCN1CCCCC1` to `N#Cc1nc(-c2ccco2)oc1NCCCN1CCOCC1`, the “hERG current change (%, negative = inhibition) at 10uM” value rises from -60.3% to -54.9%.

Going from `N#Cc1nc(-c2ccc(OCc3ccc(Cl)cc3)cc2)oc1NCCCn1ccnc1` to `CC(C)C[C@@H](CO)N(Cc1ccccc1)S(=O)(=O)N(Cc1ccccc1)[C@@H](CO)CC(C)C`, the “hERG current change (%, negative = inhibition) at 10uM” value rises from 5.77% to 7.47%.
